About 83,000 compounds went through this panel and 20% of them were active in at least one assay; those are over-represented in the sample as a whole.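 How to read the values: 0–100, growth inhibition (40 = 60% inhibited); 0, no net growth; -100 to 0, cell death (-40 = 40% of starting cells died; -100 = all dead).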 A number with no mark means an inactive call. The source made the active and inactive calls. Rule for the calls: active = growth percent below 10; inactive = the rest.
Legend:
Experiment in all cases: NCI-60 one-dose screen, 48 h (100 = growth as untreated, 0 = no growth, -100 = all killed)
Details in all cases: 10 µM unless noted
MOLT-4 leukemia = tested on: MOLT-4 leukemia
RPMI-8226 leukemia = tested on: RPMI-8226 leukemia
OVCAR-8 ovarian = tested on: OVCAR-8 ovarian
OVCAR-5 ovarian = tested on: OVCAR-5 ovarian
OVCAR-4 ovarian = tested on: OVCAR-4 ovarian
SK-OV-3 ovarian = tested on: SK-OV-3 ovarian
IGROV1 ovarian = tested on: IGROV1 ovarian
OVCAR-3 ovarian = tested on: OVCAR-3 ovarian
HS 578T breast = tested on: HS 578T breast
NCI/ADR-RES ovarian = tested on: NCI/ADR-RES ovarian
T-47D breast = tested on: T-47D breast
BT-549 breast = tested on: BT-549 breast
MDA-MB-435 melanoma = tested on: MDA-MB-435 melanoma
SW-620 colon = tested on: SW-620 colon
MCF7 breast = tested on: MCF7 breast
HCT-116 colon = tested on: HCT-116 colon
HCC-2998 colon = tested on: HCC-2998 colon
KM12 colon = tested on: KM12 colon
SR leukemia = tested on: SR leukemia

SMILES	growth (MOLT-4 leukemia)	growth (RPMI-8226 leukemia)	growth (OVCAR-8 ovarian)	growth (OVCAR-5 ovarian)	growth (OVCAR-4 ovarian)	growth (SK-OV-3 ovarian)	growth (IGROV1 ovarian)	growth (OVCAR-3 ovarian)	growth (HS 578T breast)	growth (NCI/ADR-RES ovarian)	growth (T-47D breast)	growth (BT-549 breast)	growth (MDA-MB-435 melanoma)	growth (SW-620 colon)	growth (MCF7 breast)	growth (HCT-116 colon)	growth (HCC-2998 colon)	growth (KM12 colon)	growth (SR leukemia)
COc1ccc(/C=C\c2cc(OC)c(OC)c(OC)c2)cc1NC(=O)/C=C/c1ccc(OC)c(OC)c1	17.3%	53.6%	44.4%	55.4%	58.7%	-19.5% (active)	55.1%	1.59% (active)	31.3%	-8.84% (active)	40.2%	39.1%	-51.4% (active)	39.2%	21.3%	25%	-3.07% (active)	27.3%	
CC(=O)O[C@H](C[C@H](C(C)C)N(C)C(=O)[C@@H](NC(=O)[C@H]1CCCCN1C)C(C)C)c1nc(C(=O)N[C@@H](Cc2ccccc2)C[C@H](C)C(=O)O)c(C(C)C)s1	7.85% (active)	17.4%	6.46% (active)	39.1%	46.9%	27%	20.6%	-28.1% (active)	17%	0.688% (active)	44%	-23.3% (active)	-42% (active)	27.3%	15.1%	3.68% (active)	-2.79% (active)	4.51% (active)	
CC1[C@H](C)OC(=O)CC(O)CC(O)CC(O)CCC(O)C(O)C[C@]2(O)CC(O)C(C(=O)O)C(CC(OC3O[C@H](C)[C@@H](O)[C@H](N)[C@@H]3O)/C=C/C=C/C=C/C=C/CC/C=C/C=C/[C@H](C)[C@H]1O)O2 (some centres undefined)	122%	106%	92%	95.4%	102%	110%	101%	109%	97%	93.2%	108%	105%	102%	99.5%	104%	97%		106%	
CC12CCC3C(CCC4Cc5[nH]c6ccccc6c5CC43C)C1CCC2O (centres undefined)	21.6%	-20% (active)	36.9%	122%	51.8%	29.5%	50.8%	-28.3% (active)	-8.19% (active)	38.4%	29.2%	60.4%	-25.2% (active)	11.5%	5.13% (active)	23.3%		23.3%	
C[C@@]12CC[C@@H](O)C[C@@H]1CC[C@H]1[C@H]2CC[C@@]2(C)[C@H](c3ccc(=O)oc3)CC[C@@]12O	-26.7% (active)	-14.8% (active)	-63.3% (active)	-86.2% (active)	-76.3% (active)	-11.9% (active)	-28.7% (active)	-84.8% (active)	-14% (active)	-39.6% (active)	-18.1% (active)	-84.2% (active)	-81.9% (active)	-68.3% (active)	-27% (active)	-76% (active)	-50.7% (active)	-87.6% (active)	
CS(=O)(=O)CCN1CC2CCCC(C2)C1	102%		104%	102%	102%	100%	115%	110%	102%	105%	102%	92.5%		111%	92.3%	94.7%	99.5%	111%	
CCOP1(=O)CC(C)=C(Cl)C(P(=O)(OCC)OCC)C1 (centres undefined)	106%	107%	84.3%	82.9%	92.4%	98.8%		94.5%	103%	85.8%	96.4%	112%	114%	97.3%	99.7%	107%	86.3%	114%	
CC1(C)N=C(N)N=C(N)N1c1ccc(CCCCc2ccc(Cl)c(S(=O)(=O)F)c2)c(Cl)c1	-33.1% (active)	-24.2% (active)	5.53% (active)	44.9%	35.8%	57.4%		29.5%	75.3%	55.6%	42.3%	24.7%	24.6%	24.4%	19.1%	19.6%	23.7%	15.2%	
CCN(CC)CCOC(=O)C(OC(C)C)(c1ccccc1)c1ccccc1	93.1%		106%	92.9%	103%	94.4%	87.2%	97.3%	93.4%	100%	93.8%	96.6%	103%	91.5%	95.3%	78.4%	108%	101%	
CCN(CCO)C(Cc1ccccc1)c1ccccc1 (centres undefined)			109%	93%	102%	110%	97.4%	109%	105%	94.7%	111%	100%	94.4%	96.4%	94%	99.3%	96.8%	99.4%	116%
C/C1=C/C(=O)O[C@@H]2C[C@@H](CC[C@H](C)/C=C\C=C\CC1)O[C@@](O)([C@@H]1CSC(=O)N1CO)C2	33.4%	50.7%	42.8%	-3.16% (active)	20.4%	-14.1% (active)		-7.34% (active)	-48.7% (active)	47.6%	56.8%	-13.3% (active)	32%	53.2%	56.8%	27.2%	34.7%	62%	
COc1ccc(/C=C\c2cc(OC)c(OC)c(OC)c2)cc1NS(=O)(=O)c1ccc(Cl)cc1		64.3%	78.5%	83.4%	55%	81.9%	61.9%	76.6%	67.8%	35.2%	59.9%	83.5%	3.63% (active)	73.6%		61.8%	74.8%	50.4%	51.4%
N#CC1(C#N)C(c2ccc(N(CCCl)CCCl)cc2)OC23CCCCC2C1(C#N)C(=N)O3 (centres undefined)		96.2%	80.6%	105%	91.9%	96.8%	77%	98.5%	101%	71%	65.6%	84.6%	101%	88.6%	49.3%	89.2%	95.2%	100%	
N#Cc1c(Br)n(C2OC(CO)C(O)C2O)c2ncnc(N)c12 (centres undefined)			35.2%	95.5%	75.3%	78.3%	-35.1% (active)		39.5%	52.9%	9.15% (active)	73.5%	51.4%	30.5%	3.47% (active)	40.3%	83.7%	34%	
COC(=O)CCC1=C(C)c2cc3[n-]c(cc4nc(cc5[n-]c(cc1n2)c(CCC(=O)OC)c5C)C=C4C)cc3C.[Cd+2]		-1.53% (active)	68.7%	103%	37.7%	83.5%	35.1%	-58.1% (active)	39.8%	83.5%	42.7%	-31.9% (active)	23.1%	25.3%	26.9%	79.8%	95.9%	13.3%	
O=C1C(Cl)=C(N2CCOCC2)C(=O)c2ccccc21		-3.69% (active)	68.2%	119%	37.7%	110%	-47.2% (active)	-58.3% (active)	116%	90.9%	-23% (active)	106%	67%	-16.5% (active)	93.4%		108%	102%	-37.1% (active)
CCc1ccccc1[C@@H]1C[C@]2(C)CCO[C@@H]2OO1	105%		96%	109%	96.3%	107%	108%	113%	101%	105%	101%	111%	109%	102%	95.7%	96.3%		101%	
O=P(N1CC1)(N1CC1)N1CCc2ccccc21			103%	112%	115%	111%	130%	107%	106%	101%	111%	99.4%	111%	101%	86.5%	94.2%	99.5%	113%	
